Most compounds without a hit are left out; they make up all but 4% or so of the library.
PAX8 reporter – inhibitors of PAX8-driven TPO luciferase reporter, primary screen, RMG-I cells, single concentration. SteadyGlo, 24 h. inhibition, % at 12.6 µM. 1.2% of 360,000 active. AID 652154, 2013;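 active means mean replicate inhibition at least 60% with every replicate also reaching 60%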;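 further: luciferase light reporting Pax8 driven TPO promoter activity; plate controls were median of neutral control wells for no effect and mitoxantrone controls for full effect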
MITF TRPM1 inh – inhibitors of MITF-dependent TRPM1 promoter reporter, primary screen, cell-based, SK-MEL-5, single point, luciferase; SK-MEL-5 TRPM1 promoter luciferase, 24 h; inhibition, % at 12.5 µM; 0.83% of 330,000 active; AID 488899, 2010;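 active means mean inhibition across replicates of 60% or more, whatever share of single replicates reaches that level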
Wnt act – Wnt/beta-catenin pathway activators, primary screen, cell-based, plate reader, single point | Wnt/beta-catenin reporter cell assay, activator | activation, % at 9.35 µM | 1.2% of 300,000 active; in the data active means activation above about 30%, passing the limit was not always enough;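 further: 0% = neutral control wells and 100% = positive control wells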
MITF act – activators of MITF-driven TRPM1 promoter reporter, primary screen, cell-based, SK-MEL-5, luciferase, single point. SK-MEL-5 TRPM1-promoter luciferase, 24 h; % of positive control, neutral wells = 0. 0.75% of 300,000 active. activation, % at 12.5 µM;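 active means mean activation of at least 80% with every replicate also reaching 80%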;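 further: 0% = neutral control wells and 100% = parthenolide positive control wells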
esBAF inh – Bmi1 luciferase reporter increase in mESCs, primary screen, esBAF inhibitor project, mouse ES cells, Bmi1 luciferase knock-in, single point; 24 h; 100% = twice the neutral-well signal; reporter increase, % at 12.5 µM; 2% of 350,000 active; AID 602393, 2012; in the data active means activation above about 40%;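 further: 0% = median of the plate's neutral control wells and 100% = double that signal; a rise in the Bmi1 reporter signal indicates esBAF inhibition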
EWS-Fli inh – EWS/Fli-driven NR0B1 reporter inhibitors, primary screen, A673 cells, NR0B1 luciferase, luminescence, MLPCN library; viability-normalised; inhibition, % at 12.6 µM; 0.67% of 350,000 active;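 active means mean inhibition of at least 50% after viability correction, with every replicate also passing that limit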;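 further: firefly luciferase signal divided by Alamar Blue viability fluorescence both relative to DMSO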
* hit, by the source's call.

Screening CCOc1ccccc1N1CCN(C(=O)c2cc3ccccc3cc2OC)CC1 returned PAX8 reporter 42, MITF TRPM1 inh 44, Wnt act -10, MITF act -44, esBAF inh -9 and EWS-Fli inh 59*.
For CC(C)NC(=O)Nc1ccc2c(c1)CC(=O)N([C@@H](C)CO)C[C@@H](C)[C@@H](CN(C)C(=O)Nc1ccccc1)O2 the results were PAX8 reporter -13, esBAF inh -3 and EWS-Fli inh -1.
Screening C[C@@H]1CCCCO[C@@H](CN(C)Cc2ccc(C(F)(F)F)cc2)[C@H](C)CN([C@@H](C)CO)C(=O)c2cc(NC(=O)C3CCCCC3)ccc2O1 returned PAX8 reporter 2, esBAF inh 1 and EWS-Fli inh 7.
COc1cccc(C(=O)Nc2ccc(C(=O)O)cc2)c1 was read as PAX8 reporter -2, MITF TRPM1 inh -9, MITF act 6 and esBAF inh -4.
For CCCCc1nc2cc(C(=O)N(C)C3CCOCC3)ccc2o1 the results were PAX8 reporter -236, MITF TRPM1 inh -83, Wnt act inconclusive, MITF act 77, esBAF inh 94* and EWS-Fli inh -109.
`COc1ccc2c3c([nH]c2c1)[C@@H](CO)N(C(=O)CC1CC1)CC31CN(Cc2ccncc2)C1` gave PAX8 reporter -11 and EWS-Fli inh 0.
COc1ccc(CCNC(=O)/C=C/c2ccco2)cc1OC was read as PAX8 reporter 10, MITF TRPM1 inh 5, Wnt act 1, esBAF inh 4 and EWS-Fli inh 7.
Screening C[C@H](CO)N1C[C@H](C)[C@@H](CN(C)Cc2ccc(C(=O)O)cc2)OCCCC[C@H](C)Oc2ccc(NS(=O)(=O)c3cccs3)cc2C1=O returned PAX8 reporter 1, esBAF inh 3 and EWS-Fli inh -7.
Cc1nc(Nc2nc3ccccc3o2)nc(C)c1C(=O)Nc1ccc(F)cc1 was read as PAX8 reporter 5, MITF TRPM1 inh 11, Wnt act 43*, MITF act -8 and EWS-Fli inh 10.
`O=C(NCc1ccccn1)Nc1cccc(Cl)c1` gave MITF TRPM1 inh -135, Wnt act 38*, MITF act 136*, esBAF inh 39 and EWS-Fli inh -112.
Screening C/C(=N\Nc1ccccn1)c1ccc2c(c1)OCO2 returned PAX8 reporter -116, MITF TRPM1 inh -39, Wnt act 10, MITF act 35, esBAF inh 61* and EWS-Fli inh -55.
`Cc1cc(C(=O)N/N=C/c2ccc([N+](=O)[O-])s2)c2ccccc2n1` gave PAX8 reporter 21, MITF TRPM1 inh 60, Wnt act -4, MITF act -58, esBAF inh -1 and EWS-Fli inh 33.
Nc1ccc2nc(NC(=O)C3CCCCC3)sc2c1 was read as PAX8 reporter -163, MITF TRPM1 inh -54, Wnt act 48*, MITF act 60, esBAF inh 52* and EWS-Fli inh -35.
O=C(Cc1ccc(F)cc1)Nc1nc(-c2ccc(F)c(F)c2)cs1 was read as PAX8 reporter -17, MITF TRPM1 inh -13, Wnt act -1, esBAF inh 7 and EWS-Fli inh -24.
C[C@@H]1CN([C@@H](C)CO)C(=O)c2cc(NC(=O)NC3CCCCC3)ccc2O[C@@H](C)CCCCO[C@@H]1CN(C)C(=O)c1ccccc1 was read as PAX8 reporter -15, esBAF inh -4 and EWS-Fli inh -5.
For O=C(Nc1ccc([N+](=O)[O-])cc1)Nc1nc(-c2ccc(Cl)s2)cs1 the results were PAX8 reporter 106*, MITF TRPM1 inh 72*, Wnt act -34, MITF act -68 and EWS-Fli inh 41.
`O=C(C[C@H]1CC[C@@H](NC(=O)c2ccccc2)[C@@H](CO)O1)NCCc1ccncc1` gave esBAF inh -2 and EWS-Fli inh -1.
For C[C@@H]1CN([C@H](C)CO)C(=O)CCCn2cc(nn2)CO[C@@H]1CN(C)C(=O)NC1CCCCC1 the results were PAX8 reporter 15, esBAF inh -2 and EWS-Fli inh 6.
`Cc1cccn2cc(-c3c[nH]c4ccccc34)nc12` gave PAX8 reporter 36, MITF TRPM1 inh -14, Wnt act 13, MITF act 13, esBAF inh 81* and EWS-Fli inh -97.
Screening C=CCn1cnc2c(nnn2-c2ccc(C)c(C)c2)c1=O returned PAX8 reporter -87, MITF TRPM1 inh -107, Wnt act 5, MITF act 110* and EWS-Fli inh -61.
Screening CCN(CC)CCCCNc1ncc2cc(-c3cc(OC)cc(OC)c3)c(NC(=O)NC(C)(C)C)nc2n1 returned PAX8 reporter 44, MITF TRPM1 inh 73*, Wnt act -12, MITF act -72, esBAF inh 6 and EWS-Fli inh 36.
COc1ccccc1CN1CC[C@H]2[C@H](CO)Nc3ccc(C#Cc4ccccc4)cc3[C@H]21 was read as PAX8 reporter 4, esBAF inh 2 and EWS-Fli inh 1.
For CO[C@H]1CN(C)C(=O)c2ccc(NC(=O)Nc3ccccc3)cc2OC[C@H](C)N(C(=O)Nc2c(C)noc2C)C[C@H]1C the results were esBAF inh 0 and EWS-Fli inh -11.
`CN1CCN(C(=O)C[C@@H]2C[C@H]3c4cc(NC(=O)Nc5ccccc5F)ccc4O[C@H]3[C@H](CO)O2)CC1` gave PAX8 reporter -2, esBAF inh 1 and EWS-Fli inh -5.
`CC(=O)OCC1OC(n2ccc3ccccc32)C(OC(C)=O)C(OC(C)=O)C1OC(C)=O` (stereo not drawn) gave MITF TRPM1 inh 5, MITF act -3 and esBAF inh -6.
For C[C@@H]1CCCCO[C@H](CN(C)S(=O)(=O)c2ccc(F)cc2)[C@H](C)CN([C@@H](C)CO)C(=O)c2cc(NS(=O)(=O)c3ccc(Cl)cc3)ccc2O1 the results were PAX8 reporter 81*, esBAF inh 0 and EWS-Fli inh 8.
O=C(Nc1nc(-c2ccccc2)cs1)c1ccc(N2CCOCC2)c([N+](=O)[O-])c1 was read as MITF TRPM1 inh 80* and MITF act -81.
Screening COCCOc1ccc(C(F)(F)F)cc1Nc1nc2ccccc2o1 returned MITF TRPM1 inh -68, MITF act 70 and esBAF inh 62*.

Source: PubChem BioAssay
